Hits are enriched below; roughly 19% of the tested compounds scored in any of these assays.
ELG1 repair inh – qHTS screen for small molecules that inhibit ELG1-dependent DNA repair in human embryonic kidney (HEK293T) cells expressing luciferase-tagged ELG1; HEK293T ELG1-luciferase reporter, luminescence, 16 h; DNA damage induced by 5-fluorouridine; Potency, µM (series often up to 46.1 µM), without a hit: top-dose activity change, negative = inhibition, actives largely listed as inhibitors; 330,000 compounds, 2.3% hits; AID 504467, 2011; further: potency means the concentration at half of the fitted maximal effect; nearly all actives have a fitted effect of over 55% in size
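DMSO vehicle served as the neutral condition. Each well held 2,000 cells given 5-fluorouridine plus compound; after 16 hr at 37 °C/5% CO2, ONE-Glo was added and luciferase measured 30 min later.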
IL1B secr inh – qHTS for Inhibitors of Inflammasome Signaling: IL-1-beta AlphaLISA Primary Screen. THP-1 LPS/ATP IL-1B secretion, AlphaLISA, 16 h; active compounds read low. AID 743279, 2014. 360,000 compounds, 4.7% hits. activity change, % at 57.5 µM; in the data active means activity change below about -50%; inconclusive means mostly about -30% to -49%
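THP-1 cells pretreated 1 hr with compounds (up to 57.5 uM final), then stimulated with LPS (250 ng/mL final) plus ATP (1.25 mM final); secreted IL-1B measured by AlphaLISA after 16 hr, decreased signal indicating inhibition.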
HT1080-NT tox – qHTS for induction of synthetic lethality in tumor cells producing 2HG: qHTS for the HT-1080-NT fibrosarcoma cell line; HT-1080-NT fibrosarcoma viability, CellTiter-Glo ATP luminescence, 48 h; Potency, µM (highest dose often 46.1 µM), without a hit: at the top dose activity, negative = less viability, actives largely listed as cytotoxic; 360,000 compounds, 1.6% hits; AID 686970, 2013;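 further: NT is the 2HG producing partner of a matched IDH1 knockdown line; potency means the concentration at half of the fitted maximal effect; 0% = DMSO-treated cells and -100% = media-only wells without cells; nearly all actives have a fitted effect of over 55% in size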
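Toxicity toward the 2HG-producing NT line was scored as %Activity, normalised to DMSO and no-cell wells, from CellTiter-Glo luminescence after 48 hours' treatment.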
HT1080 IDH1KD tx – qHTS for induction of synthetic lethality in tumor cells producing 2HG: qHTS for the HT-1080-IDH1KD cell line; HT-1080 IDH1 knockdown viability, ATP luminescence, 48 h; Potency, µM (titrated, usually from 46.1 µM), inactives show top-dose activity, negative = toxicity, usual class: cytotoxic; 360,000 compounds, 2% hits; AID 686971, 2013;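 further: potency means the concentration at half of the fitted maximal effect; 0% = DMSO wells and -100% = cell-free medium wells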
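HT-1080-IDH1KD cells (IDH1 knocked down), 750/well in RPMI with 5% FBS, treated with compound 48 h at 37 degrees C. Viability by CellTiter-Glo luminescence, normalised to DMSO and no-cell wells; concentration-response curves classed.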
DT40 TDP1 CPT – qHTS for Inhibitors of human tyrosyl-DNA phosphodiesterase 1 (TDP1): qHTS in cells in presence of CPT; 420,000 compounds, 12% hits; chicken DT40 Tdp1-/-;hTDP1 cells + 20 nM CPT, ATP luminescence, 48 h; Potency, µM (highest dose often 46.2 µM), for the others: at the top dose activity change, negative = growth inhibition, most hits filed as inhibitors; AID 686979, 2013; further: potency means the concentration at half of the fitted maximal effect; nearly all actives have a fitted effect of over 55% in size
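Chicken DT40 Tdp1-/- cells complemented with human TDP1, 400 cells/well, exposed to compounds plus 20 nM camptothecin for at least 48 h at 37 C; viability read as ATP content by CellTiter-Glo luminescence.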
DT40 TDP1 no CPT – qHTS for Inhibitors of human tyrosyl-DNA phosphodiesterase 1 (TDP1): qHTS in cells in absence of CPT; DT40 Tdp1-/- hTDP1 cells, no CPT, ATP luminescence, 48 h; Potency, µM (top dose mostly 46.2 µM), without a hit: at the highest dose activity change, negative = growth inhibition, usual class: inhibitors; 420,000 compounds, 15% hits; further: potency means the concentration at half of the fitted maximal effect; nearly all actives have a fitted effect of over 55% in size
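Luminescent ATP content (CellTiter-Glo) served as the growth readout. Knockout chicken DT40 cells expressing human TDP1 were exposed to compounds without camptothecin for a minimum 48 hr at 37 °C.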
Numbers without * were called inactive; u = inconclusive; x = no result shown; [ ] = dose if it differs, or a comment. Unless noted, the call rests on the fitted dose curve; in most records, active means well fitted curve in the direction sought with a large enough effect; inconclusive means small, poorly fitted or top-dose-only effect, or another doubt; inactive means no such curve, though single readings can be large; an effect the other way counts as inactive or inconclusive. Unless noted, on the % scale 0 is the no-effect control and ±100 the full control effect.

SMILES	ELG1 repair inh	IL1B secr inh	HT1080-NT tox	HT1080 IDH1KD tx	DT40 TDP1 CPT	DT40 TDP1 no CPT
Cc1cc(C(=O)CCC(=O)N(C)CC2COc3ccccc3O2)c(C)s1 (stereo not given)	x	18.0	-6.1%	0.2%	u	u
CC(=O)Nc1ccc2c(CSc3nnc(-c4cccnc4)n3-c3ccc(C)cc3C)cc(=O)oc2c1	9.2µM*	-27.4	-2.2%	-2.5%	-25.1%	-12.7%
CCNC(=S)Nc1ccc2c(c1)c(=O)n(C)n2-c1ccc(C(C)(C)C)cc1	x	6.7	-27.3%	u	25.9µM*	u
O=C(CCCN1C(=O)/C(=C\c2ccccc2)SC1=S)Nc1ccc(O)cc1	u	-104.9*	23.1µM*	14.6µM*	u	14.6µM*
CCOc1ccc(CN2CCC(C(=O)Nc3cccc(-c4ccn[nH]4)c3)CC2)cc1Cl	-0.2%	-76.4*	18.4µM*	u	u	u
COc1cccc(C#Cc2c(C=O)n(C)c3ccccc23)c1	-19.6%	35.1	-19.4%	u	16.4µM*	16.4µM*
CN(CC1COCCO1)C(=O)c1cnn(-c2ncc3c(n2)-c2ccccc2CC3)c1C1CC1 (stereo not given)	x	x	x	x	u	-28.1%
Cc1ccc(N2C(=O)c3ccccc3C2=O)nc1	1.6%	-3.1	-5.8%	-1.4%	-5.1%	-10.1%
Cc1cc(NC(=O)c2ccco2)c(=O)n(Cc2cccc(C(F)(F)F)c2)c1	-15.1%	9.9	-0.7%	-13.1%	-25.9%	-18.8%
Cc1ccc(-n2nc3c(c2NC(=O)C(C)(C)C)CS(=O)(=O)C3)cc1	5.5%	2.8	1.3%	8.8%	-5.5%	-24.4%
Nc1ccnc2c1ncn2[C@@H]1O[C@H](CO)[C@@H](O)[C@H]1O	x	x	x	x	11.6µM*	4.61µM*
NC(=O)N/N=C/c1cn(-c2ccccc2)nc1-c1cccs1	u	u	23.1µM*	10.3µM*	16.4µM*	u
Cc1cc(NC(=O)CCCSc2nc(-c3ccco3)cc(C(F)(F)F)n2)no1	u	2.3	12.8%	2.1%	-0.2%	-27.4%
COc1ccc(NC(=O)CCSc2nc(-c3ccco3)cc(C(F)(F)F)n2)cc1	x	x	x	x	-13.7%	-7.8%
CCN(CC)S(=O)(=O)c1ccc(C(=O)NNC(=O)c2cccs2)cc1	4.7%	4.0	20.8%	15.1%	3.9%	9.1%
Nc1nc(-c2ccc3c(c2)NC(=O)CO3)cs1	u	-14.3	-2.0%	-12.9%	u	-25.1%
Cc1c(Cc2ccccc2)c(=O)oc2c(C)c(OCC(=O)N[C@@H](Cc3ccccc3)C(=O)O)ccc12	0.8%	17.5	7.6%	2.9%	15.2%	-0.3%
CC(=O)c1ccc(C(=O)NCC2Cc3cccc(-c4ncccn4)c3O2)cc1 (stereo not given)	x	x	x	x	2.6%[9.04 µM]	-23.5%
COc1ccc(S(=O)(=O)N2CCOCC2)cc1NC(=O)C1CCCN1C(=O)c1cccs1 (stereo not given)	6.8%	-19.1	-1.1%	-2.1%	0.259µM*	u
COc1ccccc1N1CCN(C(CNS(=O)(=O)c2ccc(C)cc2)c2cccnc2)CC1 (stereo not given)	-14.6%	-4.1	-4.3%	-14.4%	u	7.31µM*
Cc1ccc(S(=O)(=O)N2CCCC2CNC(=O)C(=O)Nc2ccc(F)cc2)cc1 (stereo not given)	-20.0%	-8.0	-8.9%	u	20.6µM*	16.4µM*
CCN(CC)S(=O)(=O)c1ccc(N2CCOCC2)c(NC(=O)Cc2ccccc2F)c1	18.4µM*	-3.2	2.5%	1.7%	-26.7%	14.6µM*
CCc1c(C)sc(NC(=O)CN2CCN(C(=O)c3ccco3)CC2)c1C(=O)OC	u	-78.7*	u	u	18.4µM*	u
COc1ccc(S(=O)(=O)N2CCCCCC2)cc1C(=O)NCc1ccc(C)cc1	u	-4.2	-3.8%	-8.7%	u	u
Cc1cccc(-n2c(O)c(C=NCc3ccccn3)c3ccccc3c2=O)c1	u	u	-10.2%	-19.4%	18.4µM*	u
SMILES	ELG1 repair inh	IL1B secr inh	HT1080-NT tox	HT1080 IDH1KD tx	DT40 TDP1 CPT	DT40 TDP1 no CPT
Cc1ccc(N(Cc2ccccc2)C(=O)c2cc(S(=O)(=O)N3CCOCC3)ccc2F)cc1	15.9%	-9.0	21.9%	11.9%	18.4µM*	7.31µM*
O=C(NCC(c1ccco1)N1CCCCC1)c1ccc(OCc2ccccc2)cc1 (stereo not given)	-27.6%	14.2	13.9%	23.8%	-5.8%	-12.4%
CCCCCCCC(=O)N/N=C/c1ccc(Br)cc1	3.0%	-8.8	6.5%	-27.2%	u	14.6µM*
CCO[C@H]1OC(C(=O)N2CCN(Cc3ccc4c(c3)OCO4)CC2)=C[C@@H](c2cn(C(C)=O)c3ccccc23)[C@@H]1CCCO	10.3µM*	u	-4.5%	-4.9%	u	u
Cn1nc(C(F)(F)F)cc1C(=O)Nc1ccc(Cl)cc1	-18.8%	-6.2	-24.9%	u	-26.0%	u
CN(C)c1ccc(/C=C2\CCCCC2=O)cc1	u	-20.4	9.7%	16.4%	20µM*	u
COc1ccc(C(=O)/C=C/c2cc(OC)c(O)c(OC)c2)c(F)c1	8.2µM*	-100.0*	u	u	u	16.4µM*
O=C(N/N=C/c1ccc(-c2ccccc2[N+](=O)[O-])o1)c1cccnc1	13.9%	14.7	-3.5%	0.2%	16.4µM*	u
O=C(Cn1ncc2c3ccccc3n(Cc3ccccc3F)c2c1=O)NCCc1ccc(Cl)cc1	x	x	x	x	u	-23.9%
CCOC(=O)C1CCN(C(=O)c2ccc3c(=O)n4nc(Nc5ccccc5OC)sc4nc3c2)CC1	x	-52.2*	-13.8%	-11.3%	25.9µM*	20.6µM*
CC(C)Cn1c(N)c(C(=O)COC(=O)c2cc(C(F)(F)F)nc3c(C(F)(F)F)cccc23)c(=O)n(C)c1=O	15.6%	x	x	x	x	x
Cc1ccccc1NS(=O)(=O)c1ccc2c(c1)NC(=O)CO2	-3.0%	7.7	1.9%	-3.6%	8.9%	5.4%
COc1ccc(C2=NCCn3nc4cc(OC)ccc4c32)cc1	u	-2.3	-4.1%	-7.1%	u	u
CN1OC[C@@H]2CN[C@H](c3cccc(-c4ccc(C#N)cc4)c3)C[C@@H]21	x	-16.4	0.5%	-0.3%	u	u
Cc1cc(-c2n[nH]c(=S)n2/N=C/C(Cl)=C/c2ccccc2)n[nH]1	15.9%	-96.9*	u	u	14.6µM*	13µM*
C=C(C)Cn1c2ccc(NC(=O)CCOCC)cc2c(=O)n1C	x	19.7	u	25.6%	13.9%	-3.8%

Screening data from PubChem.
